Ten molecules from PubChem BioAssay can be followed below.

Sequence of Concanavalin-A (Canavalia ensiformis) (P02866 whole entry, looked up): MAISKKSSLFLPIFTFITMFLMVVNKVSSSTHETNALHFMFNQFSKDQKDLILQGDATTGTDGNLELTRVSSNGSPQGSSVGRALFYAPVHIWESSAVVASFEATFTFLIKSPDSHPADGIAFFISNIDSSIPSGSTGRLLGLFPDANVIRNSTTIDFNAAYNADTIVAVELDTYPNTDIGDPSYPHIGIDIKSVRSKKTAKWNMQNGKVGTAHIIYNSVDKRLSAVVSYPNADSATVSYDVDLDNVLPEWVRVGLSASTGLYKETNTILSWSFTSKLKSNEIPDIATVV

This assay addresses Concanavalin-A (Canavalia ensiformis) (UniProt P02866). The experiment in a line: compounds binding concanavalin A lectin – biochemical, small-molecule microarray, Alexa647 label, 635 nm, artefact control for SMM control protein annotation, primary screen (AID 1127).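 Note: z combines 667 nm emission intensity with signal-to-noise across three replicate slides.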 As to conditions: ConA-A647 binding fluorescence, higher = more signal.
Molecule `COCCOC(=O)N1C(=O)[C@@]2(c3cc(C#CC4(O)CCCCCC4)ccc31)[C@H](C(=O)N1CCCCCCC1)[C@H]1C(=O)O[C@H](c3ccccc3)[C@H](c3ccccc3)N1[C@@H]2c1ccc(O)cc1` returned a composite z-score of 1.08.
In turn, `C=CCC(OC(C)=O)[C@@H]1[C@@H](N(Cc2cc3ccccc3o2)C(=O)Cc2ccc(F)cc2)c2cc(OCCCO)ccc2N1C(=O)c1ccc(-c2ccccc2)cc1` (stereo not given in full) had a composite z-score of -0.764.
On to `O=C(CS)NCCCCCNC(=O)[C@H]1C[C@H]2C(=O)N[C@@H](Cc3ccccc3)C(=O)N2[C@H]1c1ccc(O)cc1`, for which the composite z-score was determined as 1.17.
For `CO[C@H]1COC(=O)CC=C[C@@H](C)COC(=O)[C@@H](C)NC(=O)CC=C[C@@H]1C` the value was -0.704; for `CCC(=O)[C@]12O[C@@]3([C@@H]4C(=O)OCC[C@@H]41)N(Cc1ccccc1)C(C)=C(C(=O)OC)[C@@H](c1ccccc1)N3C2=O`, -1.17; for `C[C@]1(C(=O)NCCN2CCOCC2)c2ccccc2C(=O)N(Cc2ccccc2)[C@H]1c1ccc(CO)cc1`, 0.657.
`CC[C@H]1C2=C3C(CC[C@H]4C(OC)OC[C@](C)([C@@H]34)N(C(=O)OC(C)(C)C)C2)C(CO)C1CO` (stereo not given in full): the composite z-score amounted to 1.16.
As to `O=C1c2ccccc2[C@@]2(Cc3ccccc3N(CC(F)(F)F)C2=O)[C@H](c2ccc(CO)cc2)N1C1CCCCC1`, the composite z-score was 0.709.
For `C=C(C(=O)CC[C@H](OC(=O)c1ccccc1-c1ccccc1C(=O)O)c1ccc(CO)o1)C(C)C` the value was 1.07; for `CC1=C([C@H](O)CCc2ccccc2)[C@H](CO)[C@@H]2C(=O)N(Cc3ccccc3)C(=O)[C@@H]2C1`, 1.13.
